Screening results as filed in PubChem.
12-LOX inh: Primary qHTS assay for inhibitors of human arachidonate 12S-lipoxygenase (ALOX12): Round 2; 1.1% of 580,000 active; Polyunsaturated fatty acid lipoxygenase ALOX12 (Homo sapiens), P18054; purified 12hLO, xylenol orange hydroperoxide absorbance; Potency, µM (highest dose often 108 µM), for the others: at the top dose activity change, negative = inhibition, most hits filed as inhibitors; active means well fitted inhibition curve with a large enough effect; inconclusive means small, poorly fitted or top-dose-only effect, or another doubt; inactive means no such curve, though single readings can be large or run the other way; further: potency means the concentration at half of the fitted maximal effect; on the % scale 0 is the no-effect control and ±100 the full control effect
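Purified human 12hLO (150 nM final) in 25 mM Hepes, 0.01% Triton X-100, pH 7.0 was preincubated 15 min at room temperature with compound. Then 40 uM arachidonic acid was added, 30 min. Hydroperoxide was read by Fe-XO absorbance ratio 573/405 nm.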
LDHA block: qHTS assay for inhibitors of human lactate dehydrogenase; L-lactate dehydrogenase A chain (Homo sapiens), P00338; purified LDHA, NADH/diaphorase-resazurin fluorescence; hits give low values; activity change, % (values are at about 110 or 230 µM); 0.15% of 480,000 active; AID 1347041, 2019; in the data active means activity change below about -30%; inconclusive means mostly about -25% to -30%;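 further: plate controls were DMSO wells for no effect and wells without enzyme for full effect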
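Human LDH5 at 2 nM final in Tris HCl pH 7.4 with 0.06 mM NADH and 0.2 mM pyruvate, reacted 5 minutes at room temperature. Remaining NADH coupled via diaphorase/resazurin; resorufin fluorescence read at 0 and 20 minutes, normalized to enzyme-free and DMSO wells.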
ClpP mod: qHTS Assay for Activators of ClpP; Potency, µM (series often up to 57.5 µM), without a hit: at the highest dose activity change, negative = active; 1.9% of 340,000 active; purified B. subtilis ClpP, FRET peptide cleavage, 20 min; ATP-dependent Clp protease proteolytic subunit (Bacillus subtilis (strain 168)), P80244; AID 651965, 2013; active means well fitted falling curve with a large enough effect; inconclusive means small, poorly fitted or top-dose-only effect; inactive means no such curve, though single readings can be large or run the other way; further: potency means the concentration at half of the fitted maximal effect; the source files actives as falling curves though it sought activators and does not explain the sign; nearly all actives have a fitted effect of over 65% in size
Target sequence (P80244 whole entry, looked up): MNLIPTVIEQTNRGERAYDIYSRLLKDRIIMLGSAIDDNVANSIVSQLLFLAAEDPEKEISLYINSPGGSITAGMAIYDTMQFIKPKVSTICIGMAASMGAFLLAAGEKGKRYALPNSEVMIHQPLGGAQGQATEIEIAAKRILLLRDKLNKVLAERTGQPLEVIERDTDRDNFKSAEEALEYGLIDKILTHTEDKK
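Buffer: 100 mM Tris/HCl pH8, 100 mM KCl, 0.05% low protease BSA, 2.5% glycerol, 0.01% Tween-20. ClpP 10 microg/mL final; 20 min RT; delta FRET normalized to ADEP and DMSO controls.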
hERG WT inh: qHTS for Inhibitors of KCHN2 3.1: Wildtype qHTS; 0.37% of 340,000 active; activity change, % at 1.84 µM; U2OS, BacMam KCNH2, thallium flux FluxOr; hits give low values;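 active means maximum activity change below -70%; inconclusive means maximum activity change between -70% and -50%; inactive means maximum activity change above -50%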; further: on the % scale 0 is the no-effect control and ±100 the full control effect
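U2OS cells were transduced with wild-type KCNH2 virus (2.03 x 10^8 / mL) for 4 h at room temperature, then cultured overnight at 37 C. Thallium flux was read with FluxOr dye. Rate constants were normalized to DMSO controls.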
KCNH2 3.1 inh: qHTS for Inhibitors of KCHN2 3.1: Mutant qHTS | AID 720553, 2013 | U2OS KCNH2 3.1, thallium flux FluxOr; hits give low values | activity change, % (tested at about 1.8 µM) | 0.95% of 340,000 active;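 active means maximum activity change below -70%; inconclusive means maximum activity change from -70% to -50%; inactive means maximum activity change above -50%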;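 further: thallium influx rate constant from kinetic fluorescence after stimulation buffer; on the % scale 0 is the no-effect control and ±100 the full control effect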
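Virally transduced U2OS (3.1 isoform, 4 h infection in dark at RT) → overnight 37 C → FluxOr + Red40 in HBSS/HEPES, 45 min → stimulation buffer, 2 min kinetic read → rate constant vs DMSO controls.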
Chronic BCR inh: qHTS Assay to Find Inhibitors of Chronic Active B-Cell Receptor Signaling. ABC-DLBCL IkBa-CBG/CBR reporter, luminescence ratio, 4 h. Potency, µM (titrated, usually from 46.1 µM), for inactives: at the highest dose activity change, negative = inhibition, actives largely listed as inhibitors. 0.05% of 340,000 active. AID 493014, 2011; active means well fitted inhibition curve with a large enough effect in the signal ratio, with a control signal flat, not every such curve was filed as active; inconclusive means small, poorly fitted or top-dose-only effect, or effect the other way, or a change in a side signal; the % refers to the signal ratio;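 further: potency means the concentration at half of the fitted maximal effect; plate controls were basal doxycycline-induced cells for no effect and cells given 10 µM MG132 for full effect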
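Compounds up to 46 uM were incubated four hours with TMD8 cells whose green CBG68 luciferase is fused to IkappaBalpha; red CBR luminescence normalised the signal, and concentration-effect curves were fitted to fusion, red and ratio data.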
The depositor's hits bear a star; ? = inconclusive; . = not tested or not shown; ! = a repeat was not active; [ ] = dose if it differs, or a comment. Rows were chosen to be rich in hits. Some 3% of all compounds tested hit in one or more screens of this group.

SMILES	12-LOX inh	LDHA block	ClpP mod	hERG WT inh	KCNH2 3.1 inh	Chronic BCR inh
CCCCNc1c(-c2ccc(SC3CCCCC3)c(OC)c2)nc2ccc(Cl)cn12	?	0.4	-14.8%	-29.4	-97.4*	?
CNC(=S)N(CCc1c(C)[nH]c2ccccc12)Cc1cccnc1	35.3%	-2.4	.	-133.3*	-191.1*	1.6%
COc1cnn(-c2cccc(C(F)(F)F)c2)c(=O)c1Cl	159.4%	-6.8	.	5.6	-7.4	.
COc1ccc(/C=C/C(=O)OCCN(C)C(C)(C)C)cc1	1.7%	0.2	.	.	.	.
Cc1ccccc1NC(=O)CCc1c(C)nn(-c2ccc(N3CCCC3)nn2)c1C	-4.8%	-1.7	.	.	.	.
Cn1c(=O)n(CCC(=O)NCc2nnc3n2CCC3)c2ccccc21	-2.0%	-5.8	.	.	.	.
COC(=O)c1cc(COc2ccc3ccc(=O)oc3c2)c(C)o1	0.0%	-8.0	14.1µM*	-1.4	-2.0	-13.0%
COc1ccc(CC(=O)N2CCN(c3ccc(C4=NNC(=O)CC4C)cc3)CC2)cc1 (stereo not given)	7.3%	2.7	28.2µM*	-1.4	2.0	-10.5%
CCc1ccc(C2C=C(c3ccc(Br)cc3)Nc3ncnn32)cc1 (stereo not given)	?	12.1	.	.	.	.
O=c1cc(-c2ccc([N+](=O)[O-])cc2)nc2cc(-c3ccc(F)cc3)[nH]n12	20µM*	9.3	1.4%	-1.5	-10.5	?
CCCCCCCC(=O)Nc1c(C)cccc1CC	?	0.1	.	.	.	.
Cn1nnnc1Sc1ccc(C(=O)O)cc1[N+](=O)[O-]	-18.2%	-1.0	.	-0.2	-36.3	?
Cc1ccc(C)c(S(=O)(=O)N2CCN(Cn3ncc4ccccc4c3=O)CC2)c1	10.2%	-2.0	.	.	.	.
Cc1nc(C#N)c(N/N=C/c2cccc(Cl)c2)o1	39.8µM*	-12.0	1.9%	10.0	15.3	?
S=c1cn[nH]c2ccccc12	39.8µM*	-4.7	-0.1%	0.4	15.0	.
COC(=O)C1=C(CCc2ccccc2)NC(=O)NC1c1ccc(Cl)cc1 (stereo not given)	35.5µM*	0.4	-4.6%	3.8	10.6	.
Cc1nc2ccc(F)cc2cc1C(=O)Nc1ccc(Cl)c(Cl)c1	-22.6%	-0.4	-2.9%	-130.0*	4.4	?
COC(=O)/C(=C1/Oc2c(C)cc(C)cc2S1)C(F)(F)F	?	3.0	.	.	.	.
COc1ccc(C(=O)N2CCN(C)C(=O)[C@@H]2C)cc1OC1CCN(C(C)=O)CC1	3.7%	-1.8	31.6µM*	5.8	0.4	-8.6%
CCN1CCN(CC2CCCN2)CC1 (stereo not given)	?	-9.2	.	.	.	.
COCc1cn(C[C@H]2C[C@@H](NCc3cccnc3)[C@H](O)[C@@H]2O)nn1	22.4µM*	.	.	.	.	.
Cc1ccc(CN2CCCN(c3cccc(C(=O)N4CCCCCC4)c3)C2=O)cc1	-4.7%	?	.	.	.	.
O=C(Nc1sc2c(c1C(=O)O)CCCCC2)c1ccco1	0.0%	-42.1*!	-4.0%	-0.4	13.0	?
Cc1cc(C)c2cc(C(=O)NC3CCN(S(C)(=O)=O)CC3)[nH]c2c1	11.6%	0.1	.	.	.	.
CC(C)CN(CC(=O)NC(C)(C#N)C1CC1)C1CC1 (stereo not given)	2.3%	2.4	.	.	.	.
CC(C)c1ccccc1NC(=S)NCCc1ccc(Cl)cc1	?	-1.4	.	.	.	.
OC[C@H]1OC([S-])[C@H](O)[C@@H](O)[C@H]1O.[Au+] (stereo not given in full)	-1.0%	.	.	.	.	.
